# RmlC RmlD mix = RmlC and RmlD coupled enzyme inhibitors, primary screen, biochemical, 384-well, compound mixtures, retest; AID 1532, 2009; inhibition, % at 5.5 µM; RmlC/RmlD coupled enzyme inhibition, 384-well mixture HTS; 110,000 compounds, 0.39% hits; in the data active means inhibition above about 30%, passing the limit was not always enough
# HIV RNase H inh = HIV-1 RT RNase H inhibitors, primary screen, biochemical, fluorescence; Gag-Pol polyprotein (Human immunodeficiency virus type 1 group M subtype B (isolate …; RT-RNase H RNA/DNA duplex cleavage; inhibition, % at 10 µM; 65,000 compounds, 1.9% hits; AID 565, 2006; in the data active means inhibition above about 50%
# * marks the source's active call; other numbers are inactive results; . = not tested or not shown. The full list was thinned out, with hits kept by preference.
SMILES,RmlC RmlD mix,HIV RNase H inh
c1ccc(-c2ccc(OCCOCCn3cncn3)cc2)cc1,7.6,-6.9
O=C(COC(=O)Cn1c(C(F)(F)F)nc2ccccc21)Nc1ccc2c(c1)OCCO2,-10.2,.
COC(=O)Nc1sccc1C(=O)Nc1sccc1C(=O)OC,-19.0,53.6*
COc1ccc2nc(-c3ccc(N)cc3)[nH]c2c1,24.2,.
CC(C)[C@@H]1NC(=O)c2cc([N+](=O)[O-])cc(F)c2NCCC[C@@H](C(N)=O)NC(=O)[C@H](CO)NC1=O,8.3,.
CN1CCN(Cc2c(O)c(Cl)cc3c(-c4ccccc4)cc(=O)oc23)CC1,-9.5,7.2
COc1ccc(N=C2SC(C(=O)N3CCN(c4ccccc4)CC3)CC(=O)N2C)cc1 (stereo not given),4.2,.
N#CC1=C(N)SC(N)=C(C#N)C1Cc1ccccc1,-9.0,35.0
C#Cc1ccc([C@H]2C=C(C(=O)NC3CC3)O[C@@H](OCC)[C@@H]2CCCO)cc1,-14.2,.
CCOCCCn1c(=NC(C)=O)c(C(=O)OCC)cc2c(=O)n3ccccc3nc21,67.1*,-6.5
O=C(NCCN1CCOCC1)c1cc2c(=O)n3ccccc3nc2n1Cc1ccccc1,86.4*,-4.0
Cc1sc(NC(=O)C2CCCO2)c(C(N)=O)c1C (stereo not given),-9.3,.
O=C1C2C(C(=O)N1Cc1cccnc1)C1C=CC2C12CC2 (stereo not given),3.1,-3.8
CC1CCc2c(sc(N)c2C(N)=O)C1 (stereo not given),-43.0,64.6*
O=C(CN(C(=O)CNC(=O)c1ccco1)c1ccc(Cl)c(Cl)c1)NC1CCCCC1,-13.5,-0.8
Clc1ccc2nc3ccccn3c2c1,38.8*,-26.3
NS(=O)(=O)c1ccc(N=Cc2c(O)n(C3CCCCC3)c(=O)n(C3CCCCC3)c2=O)cc1,.,51.9*
COc1ccc(-c2oc3ccc(-c4cc(OC)c(OC)c(OC)c4)cc3c2-c2ccc(OC)cc2)cc1,-56.1,.
COc1ccc(-n2c(C)cc(C(=O)CSc3nn4c(=O)c(C(C)(C)C)nnc4s3)c2C)cc1,-10.3,50.2*
CC(=O)Nc1c(C(=O)O)oc2ccccc12,-9.2,55.6*
O=C1CC(N2CCC(O)(c3ccc(Cl)cc3)CC2)C(=O)N1Cc1ccc(N2CCCC2=O)cc1 (stereo not given),6.4,8.2
Cn1c(-c2cc3ccc(OC(=O)C(C)(C)C)cc3oc2=O)nc2ccccc21,-40.7,.
Cn1cccc1C1NC(=O)c2c(sc3c2CCC(C(C)(C)C)C3)N1 (stereo not given),72.1,60.0*
COc1ccc(-n2c(N)c(C(=O)NCc3ccco3)sc2=S)cc1,6.6,.
Cc1c(CCC(=O)O)c(=O)oc2cc3occ(-c4ccc(F)cc4)c3cc12,-6.0,-27.5
SMILES,RmlC RmlD mix,HIV RNase H inh
CCOC(=O)N1CCC(N2C(=O)c3ccccc3C2Nc2ccc3c(C)cc(=O)oc3c2)CC1 (stereo not given),88.8*,4.1
COc1ccc(N=CC2=C(Nc3ccc(OC)cc3)c3c(C)nn(-c4ccccn4)c3CC2)cc1,60.9*,.
O=C(CSc1ncn(-c2ccccc2)n1)Nc1ccc(Br)cn1,0.0,55.1*
Cc1oc(C(=O)O)cc1CSCc1cc(C(=O)O)c(C)o1,-10.2,51.0*
CCCCN(C(=O)c1c(C)[nH]c(C(=O)OCC)c1C)c1ccccc1,-6.3,0.0
N#Cc1cc2c(=O)n3ccccc3nc2n(CCCN2CCOCC2)c1=O,79.1*,-13.8
Cc1cccc(NC(=O)c2ccccc2[N+](=O)[O-])n1,-0.6,.
O=C(c1ccc(F)cc1)C1CCN(C(=O)N2CCOCC2)CC1,2.3,6.9
Cn1c(-c2ccc3c(c2)OCO3)cnc1NCc1ccccc1,1.8,-5.3
COC(=O)[C@H]1[C@@H](C)N(Cc2ccccc2)C(=O)N[C@H]1c1ccccc1,8.4,.
COc1cccc(CN(C)CC(=O)NC(=O)NCc2ccco2)c1,-9.1,0.3
CCOC(=O)CC(=O)CSc1nc2c(cc1C#N)CCCCC2,76.4,7.1
COCCNC(=O)c1c(N)n(CCCn2ccnc2)c2nc3ccccc3nc12,124.1*,-1.6
Cn1nc(C(=O)NCc2ccccn2)c2ccccc2c1=O,-8.2,-11.1
CC(C)[C@H]1C=C(C(=O)O)O[C@@H](OCCCCO)C1,3.3,.
O=c1oc2c(CN3CCOCC3)c(O)c(Cl)cc2c2c1CCC2,55.6*,0.4
COc1ccc(-c2ccc(-c3noc(-c4ccccc4F)n3)c(OC)n2)cc1,-24.7,54.2*
COC(=O)C1=C(N)Oc2cc(C)n(Cc3cccnc3)c(=O)c2C1c1cccc(OC)c1OC (stereo not given),-6.5,-12.8
OCCN1CCN(c2nc(-c3ccccc3)nc3c2oc2ccccc23)CC1,.,-7.0
O=C(CNS(=O)(=O)c1ccc(Br)s1)N1CCC(N2CCCCC2)CC1,-10.4,-19.1
COc1ccccc1C(=O)NCCCN1CCCC1=O,-10.6,-10.1
CCc1cc2c(-c3ccccc3)cc(=O)oc2c(CN2CCOCC2)c1O,-6.5,-15.1

# High-throughput results as filed in PubChem BioAssay.
